The text below walks through data of PubChem BioAssay (NCATS).

Each structure is given as a SMILES string. Records with an inconclusive call do not appear. Values without a mark were called inactive. Calls of active or inactive are those of the source. Calls follow the shape of the dose curve; as a rule, active = well fitted inhibition curve with a large enough effect; inconclusive = small, poorly fitted or top-dose-only effect; inactive = flat fitted curve, though single readings scatter.
% is scaled to controls: 0 for no effect and ±100 for the full control effect; potency is read from the fitted curve at half-maximal effect.

Chain of Ubiquitin carboxyl-terminal hydrolase 1 (Homo sapiens) (O94782 whole entry, looked up): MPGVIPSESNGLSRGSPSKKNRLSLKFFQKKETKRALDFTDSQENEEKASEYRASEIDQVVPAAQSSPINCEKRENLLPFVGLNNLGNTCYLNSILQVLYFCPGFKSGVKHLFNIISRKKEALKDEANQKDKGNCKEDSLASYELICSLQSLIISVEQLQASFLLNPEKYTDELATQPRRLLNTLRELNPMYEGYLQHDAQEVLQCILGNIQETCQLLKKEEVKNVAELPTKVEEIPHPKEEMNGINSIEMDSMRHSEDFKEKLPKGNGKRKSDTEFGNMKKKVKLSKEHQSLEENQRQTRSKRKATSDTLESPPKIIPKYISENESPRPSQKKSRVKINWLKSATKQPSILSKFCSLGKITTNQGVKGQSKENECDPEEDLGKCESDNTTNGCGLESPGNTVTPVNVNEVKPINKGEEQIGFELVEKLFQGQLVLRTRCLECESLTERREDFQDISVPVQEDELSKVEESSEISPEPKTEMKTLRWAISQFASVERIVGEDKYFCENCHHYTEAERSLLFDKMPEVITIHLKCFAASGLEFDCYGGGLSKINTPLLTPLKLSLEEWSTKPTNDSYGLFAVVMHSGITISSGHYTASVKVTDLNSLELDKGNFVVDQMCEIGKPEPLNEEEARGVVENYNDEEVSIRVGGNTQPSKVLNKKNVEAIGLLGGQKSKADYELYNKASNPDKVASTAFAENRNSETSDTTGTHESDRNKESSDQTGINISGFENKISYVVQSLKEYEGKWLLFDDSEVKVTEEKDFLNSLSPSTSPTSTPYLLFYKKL

The target of the assay is Ubiquitin carboxyl-terminal hydrolase 1 (Homo sapiens) (UniProt O94782). The assay is described as follows: Inhibitors of USP1/UAF1: Pilot qHTS (AID 504865). Also: nearly all actives have a fitted effect of over 35% in size.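 As to activity change, negative = inhibition: rhodamine fluorescence freed from ubiquitin-rhodamine substrate followed over time; top concentration of the series differs between compounds.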 Conditions: purified USP1/UAF1, Ub-rhodamine cleavage fluorescence; series mostly up to 114 µM; activity change, negative = inhibition: at the top concentration. The source says:
Deubiquitinating enzymes (DUBs) are a class of enzymes that can cleave isopeptide bond formed between the C-terminal carboxylate of ubiquitin and a lysine side-chain amino group on the target protein. Among them, ubiquitin specific proteases (USPs) constitute the largest DUB family. Human USPs are emerging as promising targets for pharmacological intervention because of their connection to a number of human diseases, including prostate, colon and breast cancer (1, 2), pediatric acute lymphoblastic leukemia (3), and familial cylindromatosis (4). The advantage of inhibiting USPs lies in the potential specificity of therapeutic intervention that can lead to better efficacy and reduce nonspecific side effects.
In a collaboration between the University of Delaware and the NIH Chemical Genomics Center, a high-throughput screen assay was developed to screen for USP1/UAF1 inhibitors. This miniaturized assay has a fluorescent read-out and is used to screen the NIH Molecular Libraries Small Molecule Repository (MLSMR) in order to identify a small molecule that inhibits USP1.
NIH Chemical Genomics Center [NCGC]
NIH Molecular Libraries Probe Centers Network [MLPCN]
Assay Submitter (PI): Zhihao Zhuang, University of Delaware
1. Priolo, C., et al. (2006) The isopeptidase USP2a protects human prostate cancer from apoptosis. Cancer Res 66, 8625-8632
2. Popov, N., et al. (2007) The ubiquitin-specific protease USP28 is required for MYC stability. Nat Cell Biol 9, 765-774
3. De Pitta, C., et al. (2005) A leukemia-enriched cDNA microarray platform identifies new transcripts with relevance to the biology of pediatric acute lymphoblastic leukemia. Haematologica 90, 890-898
4. Kovalenko, A., et al. (2003) The tumour suppressor CYLD negatively regulates NF-kappaB signalling by deubiquitination. Nature 424, 801-805
3 microliters of reagents (buffer in columns 3 and 4 as negative control and 1nM USP1/UAF1 complex in columns 1, 2, and 5-48) are dispensed into Greiner black solid bottom 1536-well assay plates. Compounds are then transferred via Kalypsys pin tool equipped with 1536-pin array (10nl slotted pins, V&P Scientific, San Diego, CA). Following an incubation step of 15 min at room temperature, 1ul of Ub-Rho substrate (150nM final concentration) is added to initiate the reaction. The plates are immediately centrifuged at 1000 rpm for 15 seconds, and subsequently transferred to a ViewLux high-throughput CCD imager (PerkinElmer) wherein kinetic measurements of fluorescence are acquired using 480 nm excitation/540 nm emission filter set (6 reads every 60 seconds, see Table 1). All reagents are diluted in an assay buffer consisting of 50mM HEPES (pH 7.8), 0.5mM EDTA, 0.1 mg/ml BSA, 1mM TCEP, and 0.01% Tween-20.
Consider `COc1ccc2c(=O)c(C)c(-c3ccccc3)oc2c1CN(C)C`, for which the “activity change, negative = inhibition” value is -7.13%.
Still for that read-out and setting: the same measure for `O=C1CCC(c2ccccc2)(C2CCN(Cc3ccccc3)CC2)C(=O)N1` (stereo not given): -11.3%; for `CN(C)C=Nc1c(I)cc(I)c(CCC(=O)O)c1I`: -12.1%.
Still for that read-out and setting: the same measure for `CCOC(=O)c1c[nH]c2cc(OCC(C)C)c(OCC(C)C)cc2c1=O`: -6.26%.
The same measure, in the same setting: under `CC(=O)Nc1c(I)c(C(=O)O)c(I)c(N(C)C(C)=O)c1I` stands -10.7%.
In the case of `CCCC(=O)O`, the “activity change, negative = inhibition” value was -5.79%.
Turning to `CCN(CC)CCC(=O)N1c2ccccc2Sc2ccc(C(F)(F)F)cc21`, the “activity change, negative = inhibition” value is -8.68%.
The same measure, in the same setting: under `CC(=O)N[C@@H]1C(O[C@H]2O[C@H](C(=O)O)C(O)[C@H](O)[C@H]2O)[C@H](O)[C@@H](CO)O[C@H]1O[C@@H]1C(C(=O)O)O[C@@H](O[C@H]2[C@H](O)[C@@H](CO)OC(O)[C@@H]2NC(C)=O)[C@H](O)[C@H]1O` (stereo not given in full) stands 1.36%.
On the same count and under the same terms, the same measure for `CSCCC(N)C(=O)O` (stereo not given): -3.81%.
For `COc1cc(C)c(/C=C/C(C)=C/C=C/C(C)=C/C(=O)O)c(C)c1C`, the Potency is 50.1 µM (active).
Consider `C[C@@](Cc1ccc(O)c(O)c1)(NN)C(=O)O`, for which the “activity change, negative = inhibition” value was -10.2%.
On the same count and under the same terms, under `Cc1ncc(COP(=O)(O)O)c(CN)c1O` stands -8.21%; under `CC(C)c1ncc([N+](=O)[O-])n1C`, -3.24%; under `C[C@H](CCCC(C)(C)O)[C@H]1CC[C@H]2[C@@H]3CC=C4C[C@@H](O)CC[C@]4(C)[C@H]3CC[C@]12C`, 5.75%.
On the same count and under the same terms, the same measure for `CC(C)Cc1ccc([C@@H](C)C(=O)NS(C)(=O)=O)cc1`: -13.7%.
On to `COC(=O)CCC[N+](C)(C)C`, for which the “activity change, negative = inhibition” value is -3.54%.
In the case of `C=CCN1CCCC1CNC(=O)c1cc(S(N)(=O)=O)cc(OC)c1OC` (stereo not given), the “activity change, negative = inhibition” value was -0.641%.
On to `CN(C)c1ccc(C(=C2C=CC(=[N+](C)C)C=C2)c2c(O)c(S(=O)(=O)[O-])cc3cc(S(=O)(=O)O)ccc23)cc1`, for which the Potency is 56.2 µM (active).
Take `CCN(CC)C(=S)S`: the “activity change, negative = inhibition” value was -3.68%.
For `O=C1[O][Bi][O]c2ccccc21`, the “activity change, negative = inhibition” value was -2.06%.
Regarding `O=C(O)[C@H]1CN(C/C=C/P(=O)(O)O)CCN1`, the “activity change, negative = inhibition” value is -5.98%.
The same measure, in the same setting: the same measure for `Cc1cc(=O)c(C(=O)N[C@@H](C(=O)N[C@@H]2C(=O)N3C(C(=O)O)=C(CSc4nnnn4C)CS[C@H]23)c2ccc(O)cc2)c[nH]1`: 2.08%; for `N=C(N)c1ccc(/C=C/c2ccc(C(=N)N)cc2O)cc1`: -11%.
As to `Nc1nccs1`, the “activity change, negative = inhibition” value was -7.64%.
As for `CC1C(=O)CC2C3(C)CCC2(C(C)C(=O)O)C(=O)C13` (stereo not given), the “activity change, negative = inhibition” value was -2.2%.
In the case of `FCOC(C(F)(F)F)C(F)(F)F`, the “activity change, negative = inhibition” value is 3.06%.
As for `c1ccc2ccccc2c1`, the “activity change, negative = inhibition” value was -5.79%.
Still for that read-out and setting: under `OB(O)O` stands 0.161%.
Regarding `Cc1c(C)c2c(c(C)c1OC(=O)CCC(=O)O)CC[C@@](C)(CCC[C@H](C)CCC[C@H](C)CCCC(C)C)O2`, the Potency was 35.5 µM (active).
On to `CC(C)(COP(=O)(O)OP(=O)(O)OC[C@H]1O[C@@H](n2cnc3c(N)ncnc32)[C@H](O)[C@@H]1OP(=O)(O)O)C(O)C(=O)NCCC(=O)NCCS` (stereo not given in full), for which the “activity change, negative = inhibition” value is -6.74%.
Still for that read-out and setting: the same measure for `O=C1c2ccccc2C(=O)C1c1ccc(Cl)cc1`: -11.6%.
`O=C(O)CCC/C=C\C[C@@H]1[C@@H](/C=C/[C@@H](O)COc2cccc(C(F)(F)F)c2)[C@H](O)C[C@@H]1O`: the “activity change, negative = inhibition” value is -8.47%.
Same read-out and setting: under `CC(C)c1nc(N(C)S(C)(=O)=O)nc(-c2ccc(F)cc2)c1/C=C/C(O)CC(O)CC(=O)O` (stereo not given) stands -7.21%; under `CC(=O)Oc1cccc2c1C(=O)c1c(OC(C)=O)cc(C(=O)O)cc1C2=O`, 9.64%.
Still for that read-out and setting: under `N=C(N)n1cccn1` stands -0.943%.
Same read-out and setting: under `c1ccc2c(c1)Sc1ccccc1N2CCN1CCCC1` stands -5.5%; under `CC12CCC(C[N+](C)(CCC[N+](C)(C)C)C1)C2(C)C` (stereo not given), 3.86%; under `[O]=[Bi][O][Bi]=[O]`, 0.348%.
On to `CO/N=C(\C(=O)N[C@@H]1C(=O)N2C(C(=O)[O-])=C(C[n+]3cccc4c3CCC4)CS[C@H]12)c1csc(N)n1`, for which the “activity change, negative = inhibition” value is -7.09%.
Still for that read-out and setting: under `CCCCC(CC)COS(=O)(=O)O` (stereo not given) stands 3.03%.
